The record followed here is PubChem BioAssay.

Each structure is given as a SMILES string. Several values for one entry are separate records, joined by “and”; a condition that tells them apart may be missing. Equal values may be shown once. For some assays here: Entries with a potency or affinity are not part of this list. Some structures have more than one record in an assay (separate samples or runs), and their calls can disagree. Activity calls are given as the source filed them.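 Rule for the calls, unless noted: active = compounds whose cell count with miR-34 switched on is under 0.7 times the count with it off; inactive = the rest.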

Assay [1] deals with 6-phosphogluconate dehydrogenase, decarboxylating (Homo sapiens) (UniProt P52209). Put plainly: inhibition of human phosphogluconate dehydrogenase – biochemical, recombinant enzyme, NADPH absorbance, primary screen (AID 1159550;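 active = at least 20% inhibition of 6-phosphogluconate dehydrogenase activity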). To be noted: recombinant 6PGD, NADPH absorbance 341 nm; at 10 µM; stronger effect = higher value.
Assay [2] in a line: EMT-state selective cytotoxicity in co-culture – imaging, PC-3E GFP, TEM4-18 mCherry, primary screen (AID 1345086;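 active = compounds killing one labelled cell type while sparing the other, by normalised counts and ratio limits, not self-fluorescent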;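 for all read-outs here: cells exposed to compound for 72 h before imaging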;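 for red/green cell ratio (normalised): normalised mesenchymal count divided by normalised epithelial count so high means epithelial killing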). To be noted: PC-3E GFP / TEM4-18 mCherry co-culture, imaging cell counts, at 1 µM; for red/green cell ratio (normalised): actives lie on both sides, counts scaled to control wells, 1 = unselective.
Assay [3] can be described thus: viability loss with induced miR-34 in A549 – imaging, A549 dox-inducible miR-34, nuclei and caspase counts, primary screen (AID 1347080). Particulars: A549 miR-34 inducible, Hoechst nuclei count, 48 h.
Assay [4] is described as follows: P. berghei load reduction in hepatocytes – cell-based, HepG2, luciferase luminescence, HepG2 viability, primary screen (AID 624349; in the data active = parasite load remaining mostly below about 12%, no sharp cut-off; inactive = mostly above about 10%;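 note: 100% = mean of DMSO negative control wells on the same plate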). Particulars: P. berghei liver stage in HepG2, luciferase luminescence, concentration not given here; parasite load remaining: stronger effect = lower value; viability: measured here: HepG2 viability without parasites.
Assay [5] in a line: MELAS cybrid and Rieske KO viability enhancers – cell-based, MELAS cybrids, Rieske KO mouse fibroblasts, CellTiter-Glo, primary screen (AID 1508586;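 active = mean z-score across replicates of 1.96 or higher in either the MELAS or the Rieske mutant cell line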;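 note: z relative to plate mean and SD of compound and empty wells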). To be noted: low glucose.
For assay [6], the target named is NAD(+) hydrolase SARM1 (Homo sapiens) (UniProt Q6SZW1). Put plainly: blocking NAD cleavage by SARM1 SAM-TIR – cell lysate, NAD-Glo luminescence (AID 1508614;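 active = compound whose remaining NAD level is above about 45 nM, limit read from the data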;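 note: higher remaining NAD means stronger inhibition of SARM1 NADase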). Particulars: SAM-TIR HEK293T lysate NADase, at 1 µM, stronger effect = higher value.
In assay [7] the target is Mitogen-activated protein kinase 7 (Homo sapiens) (UniProt Q13164). Briefly: Gal4-ERK5 driven luciferase induction – cell-based, HTS, primary screen (AID 1508626;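 active = luciferase signal above three times the same-plate solvent-only control wells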;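 note: luciferase driven by Gal4-ERK5 fusion binding five Gal4 sites before minimal TATA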). To be noted: HeLa Gal4-ERK5 transactivation, 18 h, at 5 µM, stronger effect = higher value.
Assay [8] is described as follows: galactose survival enhancers in mitochondrial complex I cybrids – cell-based, galactose medium, ATP luminescence, primary screen (AID 1645843;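 active = z-score of at least 1.8 in each of two replicates, scored against plate mean and spread of sample wells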;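 note: positive z means more ATP and so rescue of galactose-driven cybrid death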). Particulars: complex I mutant cybrid cells, 72 h, stronger effect = higher value.
Assay [9] is described as follows: compounds altering circadian rhythm period length – cell-based, LOPAC library, luminescence reporter (AID 2774; call rule not given here;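 note: values are relative to mean of DMSO wells on each plate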). To be noted: circadian reporter cells, at 7 µM, actives lie on both sides.
The nature of assay [10]: blockers of cellular phospholipid synthesis – cell-based, LOPAC library, screen 4, primary screen (AID 1347384; call rule not given here). To be noted: animal cells, phospholipid biosynthesis inhibition screen; at 10 µM.
The nature of assay [11]: blockers of polyQ-driven CASP3 activation – cell-based (AID 1583). To be noted: polyglutamine-induced caspase-3 activation, cell assay; stronger effect = higher value;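 tested at 10 µM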.
Assay [12] can be described thus: yeast 75Q aggregation reduction – 75Q-TubU reporter (AID 1593). Particulars: Yeast 75Q polyglutamine aggregation reporter.
Assay [13] in a line: restoration of touch response, mutant HTT neurons – whole organism, C. elegans mechanosensory neurons, N-terminal huntingtin (AID 1599). To be noted: C. elegans polyQ-huntingtin mechanosensory neurons, stronger effect = higher value.
A short description of assay [14]: blockers of cytochrome c efflux from mitochondria – biochemical, purified mitochondria (AID 1603).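 Note: mouse liver mitochondria challenged with calcium chloride; signal normalized to the plate average as 100%.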 Particulars: stronger effect = lower value.
Assay [15] can be described thus: polyglutamine aggregate formation blockers (AID 1604). Particulars: polyglutamine-induced protein aggregation inhibition assay; stronger effect = higher value; tested at 2.5 µM.
Assay [16] can be described thus: glutamate transport activators, MN-1 cells, MN-1 cell line (AID 1612).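 Note: tested at 1 µM final; 0% = mean of DMSO vehicle wells on each plate; positive means more glutamate uptake than control and negative means less.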 Particulars: MN-1 motor neuron cells, stronger effect = higher value.
Assay [17] in a line: GFP-Q80 aggregate reduction, neuronal-like cells, cell-based, NGF-treated PC12, GFPQ80 (AID 1614).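 Note: lower means fewer inclusions and 0 means no inclusions at all.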 To be noted: PC12 NGF-treated GFP-polyQ80 inclusion reduction.
Assay [18] is described as follows: 75Q-TubH aggregate inhibition, S. cerevisiae, yeast (AID 1616). To be noted: S. cerevisiae 75Q-TubH polyglutamine aggregation suppression; stronger effect = higher value.
The nature of assay [19]: compounds altering viability of human ES cells (AID 493140; call rule not given here;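 note: cells exposed to compounds for four days before counting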). To be noted: human embryonic stem cell survival screen; stronger effect = higher value.
Setting [20] is: measured here: epithelial PC-3E GFP cell survival.
[21] abbreviates: measured here: mesenchymal TEM4-18 mCherry cell survival.
The mark [22] stands for this setting: stronger effect = lower value, cell number ratio, induced over uninduced.
Where [23] appears, read: measured here: relative caspase fold change +Dox/-Dox.
Setting [24] is: measured here: total cells with miR-34 induction, stronger effect = lower value.
The mark [25] stands for this setting: measured here: total cells without miR-34 induction.
The mark [26] stands for this setting: MELAS cybrid survival, CellTiter-Glo 48 h, stronger effect = higher value.
The mark [27] stands for this setting: Rieske KO mouse fibroblast survival, CellTiter-Glo 72 h.

Sequence of Mitogen-activated protein kinase 7 (Homo sapiens) (Q13164 whole entry, looked up, the tested form may be a part): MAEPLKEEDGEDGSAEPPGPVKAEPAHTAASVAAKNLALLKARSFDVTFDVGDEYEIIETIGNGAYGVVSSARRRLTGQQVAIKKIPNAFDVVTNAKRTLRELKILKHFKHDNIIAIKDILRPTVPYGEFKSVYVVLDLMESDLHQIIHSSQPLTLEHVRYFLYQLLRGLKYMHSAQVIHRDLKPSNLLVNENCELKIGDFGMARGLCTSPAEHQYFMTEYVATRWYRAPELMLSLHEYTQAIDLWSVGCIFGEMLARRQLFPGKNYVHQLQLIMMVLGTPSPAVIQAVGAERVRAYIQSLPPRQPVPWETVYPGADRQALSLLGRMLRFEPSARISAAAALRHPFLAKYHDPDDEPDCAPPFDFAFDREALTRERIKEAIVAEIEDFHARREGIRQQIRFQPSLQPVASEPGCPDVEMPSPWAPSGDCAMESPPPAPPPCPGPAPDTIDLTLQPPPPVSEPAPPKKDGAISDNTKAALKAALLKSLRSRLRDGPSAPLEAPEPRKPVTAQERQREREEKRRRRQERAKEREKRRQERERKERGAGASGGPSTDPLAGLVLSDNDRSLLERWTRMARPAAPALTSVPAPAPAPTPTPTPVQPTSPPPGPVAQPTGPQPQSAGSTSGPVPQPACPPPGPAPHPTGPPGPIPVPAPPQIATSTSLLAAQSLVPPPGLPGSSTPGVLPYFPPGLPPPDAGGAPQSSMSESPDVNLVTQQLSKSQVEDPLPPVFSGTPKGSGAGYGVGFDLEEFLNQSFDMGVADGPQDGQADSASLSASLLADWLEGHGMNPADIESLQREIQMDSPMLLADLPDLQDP
Sequence of 6-phosphogluconate dehydrogenase, decarboxylating (Homo sapiens) (P52209 whole entry, looked up): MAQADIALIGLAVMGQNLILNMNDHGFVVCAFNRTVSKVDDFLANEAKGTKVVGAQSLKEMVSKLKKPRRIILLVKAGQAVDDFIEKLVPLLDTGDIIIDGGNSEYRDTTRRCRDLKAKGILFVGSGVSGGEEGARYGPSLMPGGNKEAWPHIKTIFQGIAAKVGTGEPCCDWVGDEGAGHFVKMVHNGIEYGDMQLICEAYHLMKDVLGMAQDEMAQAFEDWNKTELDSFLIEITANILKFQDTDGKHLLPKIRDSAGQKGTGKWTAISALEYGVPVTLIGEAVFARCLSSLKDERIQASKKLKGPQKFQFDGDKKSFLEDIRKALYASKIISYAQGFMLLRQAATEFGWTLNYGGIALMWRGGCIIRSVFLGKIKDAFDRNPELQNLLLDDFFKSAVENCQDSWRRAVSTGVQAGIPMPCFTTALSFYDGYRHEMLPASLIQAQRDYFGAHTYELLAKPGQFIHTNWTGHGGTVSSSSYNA
Sequence of NAD(+) hydrolase SARM1 (Homo sapiens) (Q6SZW1 whole entry, looked up, the tested form may be a part): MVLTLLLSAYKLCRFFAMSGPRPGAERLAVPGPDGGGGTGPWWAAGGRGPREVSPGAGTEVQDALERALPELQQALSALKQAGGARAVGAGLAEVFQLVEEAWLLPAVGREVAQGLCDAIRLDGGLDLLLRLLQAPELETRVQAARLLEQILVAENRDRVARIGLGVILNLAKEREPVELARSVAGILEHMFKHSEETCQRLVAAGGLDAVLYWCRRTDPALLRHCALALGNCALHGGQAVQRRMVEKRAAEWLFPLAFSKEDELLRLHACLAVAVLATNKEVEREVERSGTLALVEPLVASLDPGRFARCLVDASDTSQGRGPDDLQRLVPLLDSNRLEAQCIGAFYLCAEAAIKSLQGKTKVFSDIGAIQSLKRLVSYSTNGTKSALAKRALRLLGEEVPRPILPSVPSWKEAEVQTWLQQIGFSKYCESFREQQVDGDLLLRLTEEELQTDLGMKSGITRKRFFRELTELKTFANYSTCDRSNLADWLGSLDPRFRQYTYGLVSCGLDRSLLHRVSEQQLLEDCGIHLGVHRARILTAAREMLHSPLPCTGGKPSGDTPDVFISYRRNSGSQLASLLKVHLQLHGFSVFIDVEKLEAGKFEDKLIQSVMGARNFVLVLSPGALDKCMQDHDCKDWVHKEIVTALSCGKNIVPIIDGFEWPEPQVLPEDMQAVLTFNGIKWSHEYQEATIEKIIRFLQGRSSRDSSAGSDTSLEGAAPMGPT

With `CC(=O)[C@@]1(O)CCC2C3CCC4=CC(=O)CC[C@]4(C)C3CC[C@@]21C` (some centres undefined), the inhibition (commonly the relative decrease from the control value, in per cent) in assay [1] was 7.07% (inactive). For the same compound, in assay [2], the red/green cell ratio (normalised) is 0.98 (inactive). The normalised cell number was found to be 0.94 in assay [2] (setting [20]) and 0.92 in assay [2] (setting [21]). The fold change is 0.883 (inactive) in [3] (setting [22]) and 0.857 in assay [3] (setting [23]). Besides, the figures for the cell count in assay [3] (setting [24]) and in assay [3] (setting [25]) were 7810 and 8840, respectively.
`NC[C@H]1O[C@H](O[C@H]2[C@H](O)[C@@H](O[C@H]3O[C@H](CO)[C@@H](O)[C@H](N)[C@H]3O)[C@H](N)C[C@@H]2N)[C@H](N)C[C@@H]1O`: the parasite load remaining in assay [4] was 155% (inactive) and 39.4% (inactive) and 27.1% (inactive). The viability (in general, a read-out of living cells in per cent, often relative to untreated cells) in assay [4] was 107% and 98% and 71.5%. The inhibition in assay [1] is -0.0775% (inactive). The red/green cell ratio (normalised) in assay [2] was 1.17 (inactive). For the same compound, the results for the normalised cell number in assay [2] (setting [20]) and in assay [2] (setting [21]) were 0.88 and 1.03, respectively. The fold change in assay [3] (setting [22]) was 0.865 (inactive) and 0.994 (inactive) and 0.887 (inactive); in assay [3] (setting [23]), 1.22 and 2.22 and 1.69. For the same compound, the cell count is 8760 and 12000 and 9090 in [3] (setting [24]); 10100 and 12100 and 10300 in [3] (setting [25]). Further, the z-score in assay [5] (setting [26]) was 0.333 (inactive) and -0.0714 (inactive); in assay [5] (setting [27]), 0.434 and -0.898; in assay [8] it was 0.605 (inactive). Moreover, the remaining NAD in assay [6] was 22 nM (inactive). In addition, the luciferase signal in assay [7] was 84 AU (inactive).
`O=C(/C=C/c1ccc(O)cc1)c1ccc(O)cc1O`: the period change in assay [9] was 0.18 h (inactive). Also, in [1], the inhibition was -4.78% (inactive). In addition, the red/green cell ratio (normalised) in [2] is 1.01 (inactive). Moreover, the normalised cell number in [2] (setting [20]) and in assay [2] (setting [21]) was 0.91 throughout. The fold change is 1.12 (inactive) in assay [3] (setting [22]) and 0.85 in [3] (setting [23]). Also, the cell count in assay [3] (setting [24]) turned out to be 9020; in assay [3] (setting [25]) it was 8080. In addition, in assay [10], the call was inactive. In addition, the luciferase signal in [7] was 80 AU (inactive). For the same compound, the z-score in assay [8] was -0.25 (inactive).
Turning to `COc1ccc(C(C)=O)c(O)c1`, the inhibition in assay [1] is 10.4% (inactive). The red/green cell ratio (normalised) in assay [2] is 0.98 (inactive). Besides, the values for the normalised cell number in assay [2] (setting [20]) and in assay [2] (setting [21]) were 0.95 and 0.94, respectively. Moreover, the results for the fold change in [3] (setting [22]) and in assay [3] (setting [23]) were 0.902 (inactive) and 0.777, respectively. Further, the cell count is 9270 in assay [3] (setting [24]) and 10300 in assay [3] (setting [25]). For the same compound, the z-score is -0.383 (inactive) in assay [5] (setting [26]) and 0.53 in assay [5] (setting [27]). Further, the luciferase signal in [7] is 24 AU (inactive).
Turning to `CC[C@H]1OC(=O)[C@H](C)[C@@H](O[C@H]2C[C@@](C)(OC)[C@@H](O)[C@H](C)O2)[C@H](C)[C@@H](O[C@@H]2O[C@H](C)C[C@H](N(C)C)[C@H]2O)[C@](C)(O)C[C@@H](C)C(=O)[C@H](C)[C@@H](O)[C@]1(C)O`, the inhibition in assay [11] is -6% and 7.62% and 29.3%; in [1] it was 2.57% (inactive) and -12% (inactive). The score in assay [12] is 1 and 1.46 and 0.46. For the same compound, in assay [13], the rescue above control is 2.19 and 2 and 0.57. The cytochrome c release ratio in assay [14] was 1.13 and 0.65 and 0.96. Moreover, in [15], the inhibition of aggregation was 76.2% and 28.2% and 15.7%. Further, the glutamate uptake change in assay [16] is -4.4% and 1.02% and 35.1%. This compound showed an inclusion score in [17] of 2. The aggregation suppression score in assay [18] is 0.915 and 1.27 and 0.716. Besides, the parasite load remaining in [4] was 44.8% (inactive) and 99.9% (inactive) and 62.2% (inactive). For the same compound, in [4], the viability was 44.6% and 74.8% and 115%. In assay [2], the red/green cell ratio (normalised) is 1.08 (inactive) and 0.76 (inactive). Further, the normalised cell number in [2] (setting [20]) was 0.96 and 0.98; in assay [2] (setting [21]) it was 1.03 and 0.74. In addition, the fold change in [3] (setting [22]) is 0.923 (inactive) and 0.889 (inactive) and 0.914 (inactive); in assay [3] (setting [23]), 0.947 and 1.27 and 1.04. Also, the cell count in assay [3] (setting [24]) was 7930 and 8750 and 10800; in assay [3] (setting [25]) it was 8590 and 9850 and 11800. In addition, the z-score in [5] (setting [26]) was -0.415 (inactive); in [5] (setting [27]), -0.471. The remaining NAD in assay [6] was 85 nM (active) and 10 nM (inactive). Also, in assay [7], the luciferase signal is 60 AU (inactive).
`O=c1c(O)c(-c2ccc(O)c(O)c2)oc2cc(O)ccc12`: the inhibition in assay [1] was -3.55% (inactive). In addition, the red/green cell ratio (normalised) in [2] is 1.02 (inactive). Besides, the figures for the normalised cell number in assay [2] (setting [20]) and in [2] (setting [21]) were 1.04 and 1.06, respectively. Further, the fold change in [3] (setting [22]) is 0.705 (inactive) and 0.857 (inactive); in assay [3] (setting [23]) it was 0.235 and 0.741. In addition, the cell count in assay [3] (setting [24]) is 4440 and 7100; in assay [3] (setting [25]), 6300 and 8290. Moreover, the z-score in [5] (setting [26]) is -0.19 (inactive) and -0.5 (inactive); in assay [5] (setting [27]), -0.897 and -0.252; in assay [8], 0.17 (inactive). In addition, in assay [7], the luciferase signal is 56 AU (inactive).
Regarding `c1ccc2c(Cc3c[nH]c4ccccc34)c[nH]c2c1`, the survival in assay [19] is 89.8 (inactive). For the same compound, the inhibition in assay [1] was 2.37% (inactive). Further, in assay [2], the red/green cell ratio (normalised) is 0.91 (inactive). Also, the figures for the normalised cell number in assay [2] (setting [20]) and in assay [2] (setting [21]) were 1.11 and 1.01, respectively. Besides, the values for the fold change in [3] (setting [22]) and in assay [3] (setting [23]) were 0.926 (inactive) and 0.966, respectively. For the same compound, the cell count in assay [3] (setting [24]) was 4780; in assay [3] (setting [25]) it was 5160.
